Measured values reported in the antibiotic and cytotoxicity screens of Wong et al. (2023).
The campaign covered roughly 39,000 compounds. About 1,500 (3.8%) were called active. This is one part of a sample in which actives are shown more often than they occur.

System: HSkMC (human skeletal muscle cells)
Test: cytotoxicity call (relative viability < 0.9)
Details: 10 µM

SMILES	cytotoxicity call
C[C@@H]1CN([C@@H](C)CO)C(=O)Cc2cc(NS(=O)(=O)c3ccc(F)cc3)ccc2O[C@@H]1CN(C)Cc1ccc(Oc2ccccc2)cc1	active
NC(=O)N1CCc2n[nH]c(C(=O)N3CCOCC3)c2C1	inactive
O=C(C[C@@H]1C=C[C@@H](NC(=O)Cc2ccccn2)[C@@H](CO)O1)NCCCN1CCOCC1	inactive
C[C@H](CO)N1C[C@H](C)[C@H](CN(C)C(=O)Nc2ccc(C(F)(F)F)cc2)Oc2ccc(NC(=O)CCC(F)(F)F)cc2CC1=O	inactive
C[C@H](CO)N1C[C@H](C)[C@H](CN(C)Cc2ccc(-c3ccccc3)cc2)Oc2ccc(NC(=O)Nc3ccc(C(F)(F)F)cc3)cc2CC1=O	active
CCCCCCCCC(=O)O	inactive
C[C@@H]1CN([C@@H](C)CO)S(=O)(=O)c2ccc(-c3ccc(C(=O)N(C)C)cc3)cc2O[C@H]1CN(C)C(=O)Cc1ccccn1	inactive
C[C@@H]1CN([C@@H](C)CO)C(=O)Cc2cc(NC(=O)CCN3CCOCC3)ccc2O[C@H]1CN(C)S(=O)(=O)c1cccs1	inactive
CC(=O)N[C@@H](Cc1ccccc1)C(=O)O	inactive
COC(=O)[C@@]12CC[C@@H](C)[C@@H](C)[C@@H]1C1=CC[C@H]3[C@@]4(C)CC[C@@H](OC(C)=O)C(C)(C)[C@@H]4CC[C@@]3(C)[C@@]1(C)CC2	inactive
C[C@H](CO)N1C[C@H](C)[C@H](CN(C)C(=O)C2CCC2)Oc2cc(C#Cc3ccncc3)ccc2S1(=O)=O	inactive
C[C@@H]1CN([C@@H](C)CO)C(=O)c2cc(NC(=O)Nc3cccc4ccccc34)ccc2O[C@@H](C)CCCCO[C@H]1CN(C)CC1CC1	inactive
Cc1ccc2sc(N(CCCN(C)C)C(=O)c3ccc(S(=O)(=O)N(C)Cc4ccccc4)cc3)nc2c1C	active
CCCC#Cc1cnc2c(c1)C(=O)N([C@H](C)CO)C[C@@H](C)[C@@H](CN(C)S(=O)(=O)c1cn(C)cn1)O2	inactive
C[C@@H]1CCCCO[C@@H](CN(C)C(=O)c2ccccc2)[C@@H](C)CN([C@@H](C)CO)C(=O)c2cc(NC(=O)CCC(F)(F)F)ccc2O1	inactive
Cc1ccc(S(=O)(=O)Nc2ccc3c(c2)C(=O)N([C@H](C)CO)C[C@@H](C)[C@@H](CN(C)Cc2ccc(Cl)c(Cl)c2)O3)cc1	active
C[C@H](CO)N1C[C@H](C)[C@@H](CN(C)C(=O)Nc2ccc(F)cc2)OCCCC[C@H](C)Oc2ccc(NS(=O)(=O)c3ccc(F)cc3)cc2C1=O	inactive
C[C@H](CO)N1C[C@H](C)[C@H](CN(C)Cc2ccc(F)cc2)Oc2cc(C#CC(C)(C)O)ccc2S1(=O)=O	inactive

SMILES	cytotoxicity call
C[C@@H]1CN([C@@H](C)CO)C(=O)c2cc(C#Cc3ccncc3)cnc2O[C@H]1CN(C)C(=O)c1ccccc1F	inactive
CNC[C@@H]1Oc2ccc(NC(=O)Cn3cnnn3)cc2CC(=O)N([C@H](C)CO)C[C@H]1C	inactive
COc1ccc(CN(C)C[C@H]2OCCCC[C@H](C)Oc3ccc(NC(=O)Nc4ccc(C(F)(F)F)cc4)cc3C(=O)N([C@@H](C)CO)C[C@@H]2C)cc1	active
CCCCn1c(SCC(N)=O)nc2c1c(=O)n(C)c(=O)n2C	inactive
COCC#Cc1cnc2c(c1)C(=O)N([C@H](C)CO)C[C@H](C)[C@H](CN(C)C(=O)Nc1ccccc1OC)O2	inactive
CO[C@H]1CN(C)C(=O)c2ccc(NC(=O)C3CCOCC3)cc2OC[C@H](C)N(Cc2cccnc2)C[C@@H]1C	inactive
C[C@H](CO)N1C[C@H](C)[C@@H](CN(C)C(=O)Nc2ccc3c(c2)OCCO3)OCc2cnnn2CCCC1=O	inactive
COc1ccc(NC(=O)N(C)C[C@@H]2Oc3ccc(NS(=O)(=O)c4c(C)noc4C)cc3CC(=O)N([C@H](C)CO)C[C@H]2C)cc1	inactive
COc1ccc(CN(C)C[C@@H]2OCCCC[C@@H](C)Oc3ccc(NC(=O)Nc4ccccc4)cc3C(=O)N([C@H](C)CO)C[C@@H]2C)cc1	inactive
C[C@H](CO)N1C[C@H](C)[C@H](CN(C)Cc2ccc3c(c2)OCO3)Oc2c(NC(=O)Nc3ccc(C(F)(F)F)cc3)cccc2C1=O	inactive
C[C@H](CO)N1C[C@H](C)[C@@H](CN(C)C(=O)NC2CCCCC2)Oc2ccc(NC(=O)Nc3cccc4ccccc34)cc2C1=O	inactive
COc1ccc(cc1)CN1CC[C@]2(CC1)CN([C@H](CO)c1[nH]c3cc(ccc3c12)OC)C(=O)Nc1ccc(cc1)F	inactive
O=C1C=CC(O)(/C=C/C(=O)O[C@@H]2[C@@H](O)[C@H](Oc3ccc(O)cc3)O[C@H](CO)[C@H]2O)C=C1	inactive
C[C@H]1CN([C@@H](C)CO)C(=O)c2cc(-c3cccnc3)cnc2O[C@@H]1CN(C)Cc1ccc(-c2ccccc2)cc1	inactive
C[C@@H]1CN([C@H](C)CO)C(=O)c2cccc(NC(=O)Nc3ccccc3)c2O[C@H]1CN(C)Cc1ccc(-c2ccccc2)cc1	active
CC(C)c1c(O)ccc2c1CCC1C(C)(C)C(=O)CCC21C (stereo not given)	inactive
C[C@H](CO)N1C[C@H](C)[C@@H](CN(C)C(=O)Nc2ccc(F)cc2)Oc2c(NC(=O)Nc3cccc4ccccc34)cccc2C1=O	inactive
